Results as given in PubChem BioAssay (NCI).
About 83,000 compounds went through this panel and 20% of them were active in at least one assay; those are over-represented in the sample as a whole.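 Testing used 96-well plates and a 48-hour single-concentration exposure. Example: -40 means 40% of the starting cells died.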 A number with no mark means an inactive call. The source made the active and inactive calls. How the source made its calls: active means growth percent below 10; inactive means the rest.

tested on: HL-60(TB) leukemia; experiment: NCI-60 one-dose screen, 48 h (100 = growth as untreated, 0 = no growth, -100 = all killed); conditions: 10 µM unless noted

Question: With CN(C)c1ccc(S(=O)(=O)O)cc1 as the compound, how does the growth read?
Answer: Its growth is 128%.

Question: For Cn1ccnc1CN1CCSC(C(=O)Nc2ccccc2)C1 (centres undefined), which growth is on record?
Answer: Its growth is 88.6%.

Question: With O=S(=O)(CCN1CCOCC1)Nc1cncc(-c2ccc3ncnc(Nc4ccc(F)c(Cl)c4)c3c2)c1 as the compound, how does the growth read?
Answer: The growth was 110%.

Question: How did the growth turn out when COc1ccc(-c2nc3sc(C)cn3c2/C=C/C(=O)c2cc(OC)c(OC)c(OC)c2)cc1 was run?
Answer: Its growth is 55.9%.

Question: Which growth does the source give for COc1ccc2nc(-c3ccccc3)cc(C(C)=O)c2c1 here?
Answer: Its growth is 84.8%.

Question: With [2H]C1([2H])CCN(C(=O)C2CC2)c2cc(NS(=O)(=O)c3ccc(-c4cccc(C(N)=O)c4)cc3)ccc21 as the compound, how does the growth read?
Answer: Its growth is -0.857% (active).

Question: With CCOC(=O)CNC(=O)Nc1ccc(Oc2ccc(NC(=O)NCC(=O)OCC)cc2)cc1 as the compound, how does the growth read?
Answer: Its growth is 108%.

Question: With C=C1C(=O)O[C@H]2[C@H]1CC/C(Cn1cc(Cc3c[nH]c4ccccc34)nn1)=C\CC[C@@]1(C)O[C@@H]21 as the compound, how does the growth read?
Answer: Its growth is -49.1% (active).

Question: For O=C(CSc1nccc(Nc2cccc3ccccc23)n1)c1ccc(Cl)cc1, which growth is on record?
Answer: Its growth is 99.2%.

Question: How did the growth turn out when Oc1ccc(O)c(-c2ccccc2)c1 was run?
Answer: Its growth is 35.4%.

Question: How did the growth turn out when CCOCc1nc2ccccc2c(=O)[nH]1 was run?
Answer: The growth was 107%.

Question: CONC1=Nc2cc(NC(N)=NCc3ccccc3)c(N(C)C3CCCCC3)cc2OC1 was tested. Which growth did it give?
Answer: The growth was 69.5%.

Question: How did the growth turn out when C/C(Cc1ccc(Cl)cc1)=C(\c1ccc(OCCN2CCCCCC2)cc1)c1ccc(OC(=O)Cc2ccccc2)cc1 was run?
Answer: The growth was 15.8%.

Question: Which growth does the source give for CC1NC(C)c2ccc3ccccc3c2O1 (centres undefined) here?
Answer: Its growth is 99.4%.

Question: For COc1ccc(S(=O)(=O)N(C(C)=O)c2ccccc2/C=C/c2cc[n+]([O-])cc2)cc1, which growth is on record?
Answer: Its growth is -27.6% (active).

Question: With O=C1/C=C/[C@@H](O)[C@@H]2C[C@@H](O)C[C@H]2/C=C/CCC[C@H](CCOCc2ccccc2)O1 as the compound, how does the growth read?
Answer: Its growth is 0.107% (active).

Question: How did the growth turn out when COc1ccc2c(c1)OC1=C(C(=O)OC1)C2c1cc(OC)c2c(c1)OCO2 (centres undefined) was run?
Answer: The growth was -13% (active).

Question: With COc1cc(C2c3cc4c(cc3C3OC(=O)C2C3CO)OCO4)cc(OC)c1OC (centres undefined) as the compound, how does the growth read?
Answer: The growth was -17.2% (active).

Question: With CCOc1ccc(S(=O)(=O)Nc2ccc3c(c2)N(S(=O)(=O)CC)CCC3)cc1 as the compound, how does the growth read?
Answer: Its growth is 77.1%.

Question: How did the growth turn out when O=C1/C(=C/c2ccc3c(c2)OCO3)SC(=S)N1C1c2ccccc2Oc2ccccc21 was run?
Answer: The growth was 86.1%.

Question: Which growth does the source give for COCCOCCOCc1n(Cc2ccc3ccccc3n2)c2ccccc2[n+]1Cc1ccc2ccccc2n1 here?
Answer: The growth was -42.9% (active).

Question: For COc1cc(/C=C\c2cc(OC)c(OC)c(OC)c2)cc(N/C=C\C(=O)c2c[nH]c3ccccc23)c1OC, which growth is on record?
Answer: The growth was -30% (active).

Question: Which growth does the source give for CC(C)CCOc1ccc(-c2n[nH]c(C(F)(F)F)c2-c2cncc(C#N)c2)c(O)c1 here?
Answer: The growth was 3.64% (active).

Question: CC(CO)(CO)C(=O)O was tested. Which growth did it give?
Answer: The growth was 108%.

Question: With COc1cc2c(c(OC)c1OC)-c1ccc(NN(C(=O)c3ccccc3)C(=O)c3ccccc3)c(=O)cc1[C@@H](NC(C)=O)CC2 (tested in a mixture with another compound) as the compound, how does the growth read?
Answer: Its growth is -1.35% (active).

Question: Which growth does the source give for CC(O)CN(CC(C)O)c1ccc2c(c1)Cc1cc([N+](=O)[O-])ccc1-2 (centres undefined) here?
Answer: The growth was 74.5%.

Question: Cc1ccc(/C(C#N)=C/c2ccc3c(c2)OCO3)cc1 was tested. Which growth did it give?
Answer: The growth was 67.5%.

Question: For CCCC(CCC)Oc1ccc(CCCC2=C(O)c3ccccc3C(=O)C2=O)cc1, which growth is on record?
Answer: Its growth is 37.5%.

Question: How did the growth turn out when O=C(Nc1ccc(Oc2cccc(Cl)c2)c(Cl)c1)c1cccnc1 was run?
Answer: The growth was 6.06% (active).
